Source: PubChem BioAssay (NCI)
Compounds without any hit were thinned out: in the full panel of roughly 79,000, 15% have a hit. The source made the active and inactive calls. No stated cut-off is given here; in the data, active means growth inhibition above about 70%; inactive means the rest.

Tests used:
[1] = NCI Yeast Anticancer Drug Screen. Data for the rad52 strain (AID 147);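 further: 0% = growth of vehicle-treated control cultures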; conditions: S. cerevisiae rad52 mutant growth inhibition, hits give high values
Outline: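 DNA repair-defective yeast; compound exposure; growth scored against vehicle controls.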

[2] = NCI Yeast Anticancer Drug Screen. Data for the wt1 strain (AID 149);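 further: 0% = growth of vehicle-treated wt1 cultures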; conditions: S. cerevisiae wt1 strain (SPY 50644) growth inhibition, hits give high values
Outline: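 Vehicle-normalised growth inhibition; strain wt1; compound exposure.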

[3] = NCI Yeast Anticancer Drug Screen. Data for the rad50EPP+ strain (AID 151);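 further: 0% = growth of vehicle-treated control cultures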; conditions: S. cerevisiae rad50 mutant strain, hits give high values
Outline: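 rad50EPP+ yeast treated with test compounds. Readout: growth vs vehicle control.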

[4] = NCI Yeast Anticancer Drug Screen. Data for the mgt1 strain (AID 153); conditions: S. cerevisiae mgt1 mutant growth inhibition, hits give high values
Outline: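 Growth inhibition relative to vehicle controls was scored for the mgt1 yeast strain after compound exposure.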

[5] = NCI Yeast Anticancer Drug Screen. Data for the rad50 strain (AID 155);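 further: 0% = growth of vehicle-only cultures of the same strain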; conditions: S. cerevisiae rad50 strain growth inhibition, hits give high values
Outline: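 A DNA repair-deficient yeast mutant serves as the test organism; compound-induced growth inhibition is calculated against vehicle-treated cells.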

[6] = NCI Yeast Anticancer Drug Screen. Data for the mec2-1 strain (AID 157); conditions: S. cerevisiae mec2-1 strain, hits give high values
Outline: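 Growth inhibition is read against vehicle-treated controls after compound exposure of the mec2-1 yeast strain, which is defective in DNA damage repair or cell cycle control.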

[7] = NCI Yeast Anticancer Drug Screen. Data for the rad14 strain (AID 159);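 further: 0% = growth of vehicle-treated control cultures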; conditions: S. cerevisiae rad14 strain growth inhibition, hits give high values
Outline: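 Vehicle-treated cultures served as the baseline for growth inhibition of a DNA repair-mutant yeast strain exposed to each compound.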

[8] = NCI Yeast Anticancer Drug Screen. Data for the sgs1 mgt1 strain (AID 161);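 further: 0% = growth of cultures given vehicle only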; conditions: S. cerevisiae sgs1 mgt1 strain, hits give high values
Outline: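 Yeast cells carrying a defined DNA-repair defect were exposed to test compounds. Growth inhibition was measured relative to vehicle-treated controls.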

[9] = NCI Yeast Anticancer Drug Screen. Data for the CLN2oe strain (AID 163);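 further: 0% = growth of vehicle-only control cultures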; conditions: S. cerevisiae CLN2oe strain, hits give high values
Outline: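 Compound-treated yeast; growth vs vehicle ctrl = % inhibition. Genetically altered strain (cell-cycle control).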

[10] = NCI Yeast Anticancer Drug Screen. Data for the cln2 rad14 strain (AID 165);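 further: 0% = growth equal to vehicle treated cultures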; conditions: S. cerevisiae cln2 rad14 strain, hits give high values
Outline: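 Growth inhibition, relative to vehicle-treated controls, is the read-out. The test organism is a yeast strain with defined genetic alterations, cln2 rad14.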

[11] = NCI Yeast Anticancer Drug Screen. Data for the bub3 strain (AID 167); conditions: S. cerevisiae bub3 mutant strain, hits give high values
Outline: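 Inhibition values come from growth of compound-treated mutant yeast normalised to vehicle-treated controls.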

[12] = NCI Yeast Anticancer Drug Screen. Data for the wt2 strain (AID 169);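 further: 0% = growth of vehicle-treated yeast cultures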; conditions: S. cerevisiae wt2 strain growth inhibition, hits give high values
Outline: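 Compound exposure of yeast; growth compared with vehicle controls; inhibition reported.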

[13] = NCI Yeast Anticancer Drug Screen. Data for the mlh1 strain (AID 171);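 further: 0% = growth of vehicle-treated control cultures of the same strain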; conditions: S. cerevisiae mlh1 strain growth inhibition, hits give high values
Outline: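 Compounds are applied to a genetically altered yeast strain, and its growth is compared with that of vehicle-treated cultures to give percent inhibition.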

[14] = NCI Yeast Anticancer Drug Screen. Data for the sgs1 strain (AID 173);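 further: 0% = growth of vehicle-only control cultures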; conditions: S. cerevisiae sgs1 mutant, hits give high values
Outline: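 Compounds applied to genetically altered yeast; growth compared with vehicle-treated cultures to give % inhibition.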

[15] = NCI Yeast Anticancer Drug Screen. Data for the mlh1 rad18 strain (AID 175); conditions: S. cerevisiae mlh1 rad18 strain growth inhibition, hits give high values
Outline: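 Cells of a genetically altered yeast strain, deficient in DNA damage repair, were treated with compound. Their growth was then compared with that of vehicle-treated cultures to give inhibition.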

[16] = NCI Yeast Anticancer Drug Screen. Data for the rad18 strain (AID 177); conditions: S. cerevisiae rad18 mutant growth inhibition, hits give high values
Outline: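 Compounds are applied to a repair-deficient yeast strain, and growth is compared with that of vehicle-treated cultures to give percent inhibition.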

[17] = at 5.0 µM (retest, dose inferred, filed as 0.5)
[18] = at 50.0 µM (retest, dose inferred, filed as 5.0)

Measured: growth inhibition

O=C(OCC=C1CCCC1)c1cc([N+](=O)[O-])cc([N+](=O)[O-])c1
active: [1]; at 33.0 µM 85% | [1]; at 100.0 µM 96% | [2]; at 33.0 µM 86% | [2]; at 100.0 µM 98% | [3]; at 33.0 µM 87% | [3]; at 100.0 µM 92% | [4]; at 33.0 µM 95% | [4]; at 100.0 µM 98% | [5]; at 33.0 µM 86% | [5]; at 100.0 µM 96% | [6]; at 33.0 µM 89% | [6]; at 100.0 µM 98% | [7]; at 33.0 µM 71% | [7]; at 100.0 µM 97% | [8]; [18] 81% | [9]; at 100.0 µM 96% | [11]; [18] 70% | [11]; at 100.0 µM 96% | [12]; at 33.0 µM 97% | [12]; at 100.0 µM 98% | [13]; at 33.0 µM 94% | [13]; at 100.0 µM 98% | [14]; at 33.0 µM 97% | [14]; at 100.0 µM 99% | [15]; [18] 94% | [16]; at 33.0 µM 95% | [16]; at 100.0 µM 98%
inactive: [1]; at 1.2 µM -1% | [1]; at 3.7 µM 2% | [1]; at 11.0 µM 21% | [2]; at 1.2 µM -6% | [2]; at 3.7 µM -1% | [2]; at 11.0 µM 10% | [3]; at 1.2 µM 3% | [3]; at 3.7 µM 16% | [3]; at 11.0 µM 53% | [4]; at 1.2 µM -1% | [4]; at 3.7 µM -1% | [4]; at 11.0 µM 16% | [5]; at 1.2 µM 0% | [5]; at 3.7 µM 4% | [5]; [17] 11% | [5]; at 11.0 µM 18% | [5]; [18] 57% | [5]; at 50.0 µM 4.3% | [6]; at 1.2 µM -3% | [6]; at 3.7 µM -2% | [6]; [17] 3% | [6]; at 11.0 µM 13% | [6]; [18] 48% | [6]; at 50.0 µM -14.6% | [7]; at 1.2 µM -2% | [7]; at 3.7 µM 1% | [7]; at 11.0 µM 12% | [8]; [17] -2% | [8]; at 50.0 µM 2.55% | [9]; at 1.2 µM -6% | [9]; at 3.7 µM 1% | [9]; at 11.0 µM 9% | [9]; at 33.0 µM 60% | [10]; [17] -24% | [10]; [18] 4% | [10]; at 50.0 µM -6.45% | [11]; at 1.2 µM -6% | [11]; at 3.7 µM -6% | [11]; [17] -21% | [11]; at 11.0 µM -1% | [11]; at 33.0 µM 61% | [11]; at 50.0 µM 5.55% | [12]; at 1.2 µM -3% | [12]; at 3.7 µM -3% | [12]; at 11.0 µM 16% | [13]; at 1.2 µM -2% | [13]; at 3.7 µM 4% | [13]; at 11.0 µM 22% | [14]; at 1.2 µM -1% | [14]; at 3.7 µM 4% | [14]; at 11.0 µM 26% | [15]; [17] 7% | [15]; at 50.0 µM 23.6% | [16]; at 1.2 µM -2% | [16]; at 3.7 µM 2% | [16]; at 11.0 µM 21%

O=C1c2ccccc2C(=O)c2cc(CBr)ccc21
inactive: [1]; at 1.2 µM 5% | [1]; at 3.7 µM 16% | [1]; at 11.0 µM 21% | [2]; at 1.2 µM 0% | [2]; at 3.7 µM 0% | [2]; at 11.0 µM -1% | [2]; at 33.0 µM 18% | [2]; at 100.0 µM 53% | [3]; at 1.2 µM 27% | [3]; at 3.7 µM 56% | [4]; at 1.2 µM 0% | [4]; at 3.7 µM 2% | [4]; at 11.0 µM 4% | [4]; at 33.0 µM 21% | [4]; at 100.0 µM 68% | [5]; at 1.2 µM 2% | [5]; at 3.7 µM 14% | [5]; [17] 48% | [5]; at 11.0 µM 29% | [6]; at 1.2 µM 1% | [6]; at 3.7 µM 2% | [6]; [17] 32% | [6]; at 11.0 µM 5% | [6]; at 33.0 µM 32% | [7]; at 1.2 µM -2% | [7]; at 3.7 µM 6% | [7]; at 11.0 µM 12% | [7]; at 33.0 µM 53% | [8]; [17] 54% | [9]; at 1.2 µM 1% | [9]; at 3.7 µM 5% | [9]; at 11.0 µM 8% | [9]; at 33.0 µM 28% | [9]; at 100.0 µM 61% | [10]; [17] 33% | [10]; at 50.0 µM 57.5% | [11]; at 1.2 µM 1% | [11]; at 3.7 µM 0% | [11]; [17] 30% | [11]; at 11.0 µM 1% | [11]; at 33.0 µM 26% | [11]; at 100.0 µM 54% | [12]; at 1.2 µM 9% | [12]; at 3.7 µM 3% | [12]; at 11.0 µM 13% | [12]; at 33.0 µM 18% | [12]; at 100.0 µM 69% | [13]; at 1.2 µM 2% | [13]; at 3.7 µM 9% | [13]; at 11.0 µM 17% | [13]; at 33.0 µM 40% | [14]; at 1.2 µM -2% | [14]; at 3.7 µM -14% | [14]; at 11.0 µM 23% | [15]; [17] 63% | [16]; at 1.2 µM 2% | [16]; at 3.7 µM 10% | [16]; at 11.0 µM 23%
active: [1]; at 33.0 µM 79% | [1]; at 100.0 µM 91% | [3]; at 11.0 µM 73% | [3]; at 33.0 µM 94% | [3]; at 100.0 µM 95% | [5]; at 33.0 µM 82% | [5]; [18] 90% | [5]; at 50.0 µM 99.2% | [5]; at 100.0 µM 92% | [6]; [18] 77% | [6]; at 50.0 µM 90% | [6]; at 100.0 µM 71% | [7]; at 100.0 µM 89% | [8]; [18] 89% | [8]; at 50.0 µM 99.2% | [10]; [18] 76% | [11]; [18] 79% | [11]; at 50.0 µM 86.2% | [13]; at 100.0 µM 85% | [14]; at 33.0 µM 74% | [14]; at 100.0 µM 94% | [15]; [18] 92% | [15]; at 50.0 µM 96% | [16]; at 33.0 µM 78% | [16]; at 100.0 µM 93%
